# Experimental data reported in PubChem BioAssay.
# Several values for one entry are separate records, joined by “and”; a condition that tells them apart may be missing. Equal values may be shown once. Results filed as inconclusive are left out. For some assays here: Potency and affinity values are given separately. The source holds several records for some structures; these can differ, active in one and inactive in another. Activity calls are given as the source filed them.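 How the source made its calls, unless noted: active means compounds killing one labelled cell type while sparing the other, by normalised counts and ratio limits, not self-fluorescent; inactive means the rest.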
# Columns and labels:
# [1] = EMT-state selective cytotoxicity in co-culture – imaging, PC-3E GFP, TEM4-18 mCherry, primary screen (AID 1345086); conditions: PC-3E GFP / TEM4-18 mCherry co-culture, imaging cell counts, at 1 µM; for red/green cell ratio (normalised): actives lie on both sides, counts scaled to control wells, 1 = unselective;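 on all read-outs here: cells exposed to compound for 72 h before imaging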;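 on red/green cell ratio (normalised): normalised mesenchymal count divided by normalised epithelial count so high means epithelial killing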
# [2] = blockers of polyQ-driven CASP3 activation – cell-based (AID 1583); conditions: polyglutamine-induced caspase-3 activation, cell assay; stronger effect = higher value;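 tested at 10 µM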
# [3] = yeast 75Q aggregation reduction – 75Q-TubU reporter (AID 1593); conditions: Yeast 75Q polyglutamine aggregation reporter
# [4] = restoration of touch response, mutant HTT neurons – whole organism, C. elegans mechanosensory neurons, N-terminal huntingtin (AID 1599); conditions: C. elegans polyQ-huntingtin mechanosensory neurons, stronger effect = higher value
# [5] = blockers of cytochrome c efflux from mitochondria – biochemical, purified mitochondria (AID 1603); conditions: stronger effect = lower value;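 further: mouse liver mitochondria challenged with calcium chloride; signal normalized to the plate average as 100%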
# [6] = polyglutamine aggregate formation blockers (AID 1604); conditions: polyglutamine-induced protein aggregation inhibition assay; stronger effect = higher value; tested at 2.5 µM
# [7] = glutamate transport activators, MN-1 cells, MN-1 cell line (AID 1612); conditions: MN-1 motor neuron cells, stronger effect = higher value;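 further: tested at 1 µM final; 0% = mean of DMSO vehicle wells on each plate; positive means more glutamate uptake than control and negative means less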
# [8] = 75Q-TubH aggregate inhibition, S. cerevisiae, yeast (AID 1616); conditions: S. cerevisiae 75Q-TubH polyglutamine aggregation suppression; stronger effect = higher value
# [9] = compounds altering circadian rhythm period length – cell-based, LOPAC library, luminescence reporter (AID 2774; call rule not given here;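 further: values are relative to mean of DMSO wells on each plate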); conditions: circadian reporter cells, at 7 µM, actives lie on both sides
# [10] = P. berghei load reduction in hepatocytes – cell-based, HepG2, luciferase luminescence, HepG2 viability, primary screen (AID 624349; in the data active means parasite load remaining mostly below about 12%, no sharp cut-off; inactive means mostly above about 10%;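 further: 100% = mean of DMSO negative control wells on the same plate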); conditions: P. berghei liver stage in HepG2, luciferase luminescence, concentration not given here; parasite load remaining: stronger effect = lower value; viability: measured here: HepG2 viability without parasites
# [11] = test system: Hepatitis C virus NS3 helicase; experiment: blockers of NS3h binding to ssDNA – biochemical, fluorescence polarization, LOPAC1280 library, primary screen (AID 687035; in the data active means inhibition above about 37%); conditions: Purified HCV NS3 helicase, Cy5-dT15 ssDNA binding fluorescence polarization; stronger effect = higher value; concentration not given here
# [12] = compounds altering Cy5-DNA-NS3h complex signal – biochemical, LOPAC1280, artefact control for HCV NS3 helicase inhibitor project (AID 687037; call rule not given here); conditions: Cy5-DNA-NS3h complex fluorescence interference counterscreen
# [13] = test system: Aerobactin synthetase IucA (Klebsiella pneumoniae); experiment: inhibition of K. pneumoniae IucA enzyme – biochemical, Tocris library, absorbance (AID 1345561; call rule not given here;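 further: 100% = enzyme without compound and 0% = no enzyme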); conditions: purified IucA enzyme assay, absorbance (OD) read-out; stronger effect = lower value;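 tested at 8 µM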
# [14] = viability loss in pontine glioma line – cell-based, SU-DIPG-XVII, MIPE5.0, CellTiter-Glo, qHTS, dose response (AID 1347060; cut-off not given, nearly all actives have AC50 up to about 26 µM;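 further: cells exposed to compound for 48 hours before viability readout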); conditions: CellTiter-Glo ATP luminescence
# [15] = viability loss in pontine glioma line – cell-based, SU-DIPG-XIII, MIPE4.0, CellTiter-Glo, qHTS, dose response (AID 1347061; cut-off not given, nearly all actives have AC50 up to about 37 µM;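 further: cells exposed to compound for 48 hours before readout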); conditions: CellTiter-Glo ATP luminescence
# [16] = viability loss in pontine glioma line – cell-based, JHH-DIPG-1, MIPE4.0, CellTiter-Glo, qHTS, dose response (AID 1347062; cut-off not given, nearly all actives have AC50 up to about 27 µM); conditions: JHH-DIPG-1 viability, CellTiter-Glo ATP luminescence
# [17] = viability loss in pontine glioma line – cell-based, SU-DIPG-IV, MIPE4.0, CellTiter-Glo, qHTS, dose response (AID 1347063; cut-off not given, nearly all actives have AC50 up to about 30 µM;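 further: compound exposure lasted 48 hours before the viability readout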); conditions: CellTiter-Glo ATP luminescence
# [18] = viability loss in pontine glioma line – cell-based, SU-DIPG-XIII, MIPE5.0, CellTiter-Glo, qHTS, dose response (AID 1347064; cut-off not given, nearly all actives have AC50 up to about 23 µM); conditions: CellTiter-Glo ATP luminescence
# [19] = viability loss in pontine glioma line – cell-based, SU-DIPG-XXV, MIPE5.0, CellTiter-Glo, qHTS, dose response (AID 1347065; cut-off not given, nearly all actives have AC50 up to about 26 µM;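 further: cells exposed to compound for 48 hours before ATP readout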); conditions: CellTiter-Glo ATP luminescence
# [20] = growth inhibition of DIPG cells – cell-based, MIPE4.0 library, CellTiter-Glo luminescence, qHTS (AID 1347066; cut-off not given, nearly all actives have AC50 up to about 30 µM;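 further: cells exposed to compound for 48 hours before readout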); conditions: SU-DIPG-VI viability, CellTiter-Glo ATP luminescence
# [21] = viability loss with induced miR-34 in A549 – imaging, A549 dox-inducible miR-34, nuclei and caspase counts, primary screen (AID 1347080;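 active means compounds whose cell count with miR-34 switched on is under 0.7 times the count with it off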); conditions: A549 miR-34 inducible, Hoechst nuclei count, 48 h
# [22] = compounds altering HSF1 focus formation in cells – imaging, Selleck Cancer Library (AID 1347162; in the data active means plate-normalised HSF1 focus index below about 0.46); conditions: human cells, HSF1 nuclear foci imaging, at 10 µM; SSMD: measured here: HSF1 foci SSMD mean; cell count: measured here: cell number; plate-normalised HSF1 focus index: stronger effect = lower value
# [23] = galactose survival enhancers in mitochondrial complex I cybrids – cell-based, galactose medium, ATP luminescence, primary screen (AID 1645843;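 active means z-score of at least 1.8 in each of two replicates, scored against plate mean and spread of sample wells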;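 further: positive z means more ATP and so rescue of galactose-driven cybrid death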); conditions: complex I mutant cybrid cells, 72 h, stronger effect = higher value
# [24] = target: Mitogen-activated protein kinase 7 (Homo sapiens) (UniProt Q13164); experiment: Gal4-ERK5 driven luciferase induction – cell-based, HTS, primary screen (AID 1508626;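 active means luciferase signal above three times the same-plate solvent-only control wells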;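 further: luciferase driven by Gal4-ERK5 fusion binding five Gal4 sites before minimal TATA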); conditions: HeLa Gal4-ERK5 transactivation, 18 h, at 5 µM, stronger effect = higher value
# [25] = measured here: epithelial PC-3E GFP cell survival
# [26] = measured here: mesenchymal TEM4-18 mCherry cell survival
# [27] = stronger effect = lower value, cell number ratio, induced over uninduced
# [28] = measured here: relative caspase fold change +Dox/-Dox
# [29] = measured here: total cells with miR-34 induction, stronger effect = lower value
# [30] = measured here: total cells without miR-34 induction
# Sequence of Mitogen-activated protein kinase 7 (Homo sapiens) (Q13164 whole entry, looked up, the tested form may be a part): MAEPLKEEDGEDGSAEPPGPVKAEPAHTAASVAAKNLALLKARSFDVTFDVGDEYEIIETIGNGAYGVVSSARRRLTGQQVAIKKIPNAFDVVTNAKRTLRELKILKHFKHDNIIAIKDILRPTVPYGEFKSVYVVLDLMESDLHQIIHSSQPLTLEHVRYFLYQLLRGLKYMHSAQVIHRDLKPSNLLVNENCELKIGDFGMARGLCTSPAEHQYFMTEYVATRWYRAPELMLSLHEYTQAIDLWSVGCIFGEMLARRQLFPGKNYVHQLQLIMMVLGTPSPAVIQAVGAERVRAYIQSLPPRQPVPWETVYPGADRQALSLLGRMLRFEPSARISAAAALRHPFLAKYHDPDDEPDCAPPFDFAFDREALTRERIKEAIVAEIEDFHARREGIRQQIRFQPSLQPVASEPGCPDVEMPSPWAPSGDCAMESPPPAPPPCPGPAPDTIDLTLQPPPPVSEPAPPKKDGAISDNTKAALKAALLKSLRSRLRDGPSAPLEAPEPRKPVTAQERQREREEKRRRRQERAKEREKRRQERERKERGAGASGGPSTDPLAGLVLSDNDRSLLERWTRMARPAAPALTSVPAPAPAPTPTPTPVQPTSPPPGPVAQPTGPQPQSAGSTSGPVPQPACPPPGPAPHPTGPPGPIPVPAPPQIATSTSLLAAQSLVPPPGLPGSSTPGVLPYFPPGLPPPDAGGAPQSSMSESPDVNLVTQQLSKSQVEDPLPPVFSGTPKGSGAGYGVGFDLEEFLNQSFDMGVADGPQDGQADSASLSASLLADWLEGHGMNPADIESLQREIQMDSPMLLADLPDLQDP
compound,measurement,setting,value
CC1=C(/C=C/C(C)=C/C=C/C(C)=C/C=C/C=C(C)/C=C/C=C(C)/C=C/C2=C(C)C(=O)C(O)CC2(C)C)C(C)(C)CC(O)C1=O (stereo not drawn),red/green cell ratio (normalised),[1],1.11 (inactive)
same,normalised cell number,[1]; [25],0.97
same,normalised cell number,[1]; [26],1.08
C[C@H]1CC[C@@H](C(C)(C)O)CC2=C1CC[C@@H]2C,red/green cell ratio (normalised),[1],1.27 (inactive)
same,normalised cell number,[1]; [25],0.71
same,normalised cell number,[1]; [26],0.91
C[C@]12C=CC(=O)NC1CCC1C2CC[C@@]2(C)C1CC[C@@H]2C(=O)Nc1cc(C(F)(F)F)ccc1C(F)(F)F (stereo partly drawn),red/green cell ratio (normalised),[1],0.83 (inactive)
same,normalised cell number,[1]; [25],1.1
same,normalised cell number,[1]; [26],0.91
CC(=O)O[C@H]1C(=O)[C@@]2(C)C([C@H](OC(=O)c3ccccc3)[C@]3(O)C[C@H](OC(=O)[C@H](O)[C@@H](NC(=O)c4ccccc4)c4ccccc4)C(C)=C1C3(C)C)[C@]1(OC(C)=O)CO[C@@H]1C[C@@H]2O (stereo partly drawn),inhibition,[2],28.3%
same,score,[3],1.98
same,rescue above control,[4],5.24
same,cytochrome c release ratio,[5],1.41
same,inhibition of aggregation,[6],69%
same,glutamate uptake change,[7],-2.18%
same,aggregation suppression score,[8],1.25
same,period change,[9],0.575 h (inactive)
same,parasite load remaining,[10],178% (inactive) and 65.8% (inactive)
same,viability,[10],87.4% and 98%
same,inhibition,[11],-1% (inactive)
same,fluorescence ratio (interference),[12],0.9 (inactive)
same,red/green cell ratio (normalised),[1],0.49 (inactive)
same,normalised cell number,[1]; [25],0.23
same,normalised cell number,[1]; [26],0.11
same,remaining activity,[13],121% (inactive)
same,AC50,[14],5.9 nM (active)
same,outcome,[15],inactive
same,outcome,[16],inactive
same,outcome,[17],inactive
same,outcome,[18],inactive
same,AC50,[19],7.42 nM (active)
same,outcome,[20],inactive
same,fold change,[21]; [27],1.16 (inactive) and 1.14 (inactive)
same,fold change,[21]; [28],0.394 and 2.19
same,cell count,[21]; [29],2700 and 2090
same,cell count,[21]; [30],2330 and 1830
same,SSMD,[22],5.16
same,cell count,[22],6910
same,plate-normalised HSF1 focus index,[22],1.32 (inactive)
same,z-score,[23],0.865 (inactive)
Cc1cccc(CN2CCN(C(c3ccccc3)c3ccc(Cl)c(C)c3)CC2)c1 (stereo not drawn),red/green cell ratio (normalised),[1],0.79 (inactive)
same,normalised cell number,[1]; [25],1.23
same,normalised cell number,[1]; [26],0.97
Cc1[nH]cc[n+]1CC1CCC2C(C1=O)c1ccccc1N2C (stereo not drawn),red/green cell ratio (normalised),[1],0.73 (inactive)
same,normalised cell number,[1]; [25],1.19
same,normalised cell number,[1]; [26],0.87
O=C(O)c1ccccc1Nc1cccc(OCc2ccc3ccccc3n2)c1,period change,[9],-0.125 h (inactive)
same,inhibition,[11],0% (inactive)
same,fluorescence ratio (interference),[12],1 (inactive)
same,red/green cell ratio (normalised),[1],0.86 (inactive)
same,normalised cell number,[1]; [25],1.35
same,normalised cell number,[1]; [26],1.16
same,remaining activity,[13],112% (inactive)
same,fold change,[21]; [27],0.992 (inactive) and 0.929 (inactive)
same,fold change,[21]; [28],0.944 and 0.452
same,cell count,[21]; [29],9820 and 8230
same,cell count,[21]; [30],9900 and 8860
same,z-score,[23],2.17 (active) and -0.695 (inactive)
COC1=CC(=O)C(C)=C(C[C@@H](C)O)C1=O,red/green cell ratio (normalised),[1],1.12 (inactive)
same,normalised cell number,[1]; [25],0.99
same,normalised cell number,[1]; [26],1.11
CC(C)C1=CC2=CCC3[C@](C)(CCC[C@]3(C)C(=O)O)C2CC1 (stereo partly drawn),red/green cell ratio (normalised),[1],1.12 (inactive)
same,normalised cell number,[1]; [25],0.92
same,normalised cell number,[1]; [26],1.03
C[C@@H]1OC(O[C@H]2[C@H](O)[C@@H](O)[C@H](OC[C@H]3O[C@@H](OC(=O)[C@]45CCC(C)(C)CC4C4=CCC6[C@@]7(C)CC[C@H](OC8OC[C@H](O)[C@H](O)[C@H]8OC8O[C@@H](C)[C@H](O)[C@@H](O)[C@H]8O)[C@@](C)(CO)C7CC[C@@]6(C)[C@]4(C)CC5)[C@H](O)[C@@H](O)[C@@H]3O)O[C@@H]2CO)[C@H](O)[C@H](O)[C@H]1O (stereo partly drawn),red/green cell ratio (normalised),[1],0.98 (inactive)
same,normalised cell number,[1]; [25],0.96
same,normalised cell number,[1]; [26],0.93
CO[C@@H]1CC(=O)c2cccc3c2C12Oc1ccc(O)c4c1[C@](O3)(O2)C1O[C@@H]1[C@@H]4O (stereo partly drawn),red/green cell ratio (normalised),[1],0.98 (inactive)
same,normalised cell number,[1]; [25],1
same,normalised cell number,[1]; [26],0.98
CC(=O)OCC1O[C@H](Sc2ccc(C)cc2)[C@@H]2[C@@H](OC(=O)N2C(=O)OCc2ccccc2)C1OC(C)=O (stereo partly drawn),red/green cell ratio (normalised),[1],0.78 (inactive)
same,normalised cell number,[1]; [25],1.24
same,normalised cell number,[1]; [26],0.96
CC(C)CCCC(C)[C@H]1CCC2C3C=CC4=CC(=O)CC[C@]4(C)C3CC[C@@]21C (stereo partly drawn),red/green cell ratio (normalised),[1],0.99 (inactive)
same,normalised cell number,[1]; [25],0.94
same,normalised cell number,[1]; [26],0.93
COC(=O)C1O[C@H](OCc2ccccc2)[C@@H](OC(=O)c2ccccc2)[C@@H](OC(=O)c2ccccc2)C1O (stereo partly drawn),red/green cell ratio (normalised),[1],1.02 (inactive)
same,normalised cell number,[1]; [25],1.18
same,normalised cell number,[1]; [26],1.2
NCCOB(c1ccccc1)c1ccccc1,red/green cell ratio (normalised),[1],1.1 (inactive)
same,normalised cell number,[1]; [25],0.8
same,normalised cell number,[1]; [26],0.89
same,remaining activity,[13],110% (inactive)
same,fold change,[21]; [27],0.925 (inactive)
same,fold change,[21]; [28],0.886
same,cell count,[21]; [29],8820
same,cell count,[21]; [30],9540
same,luciferase signal,[24],120 AU (inactive)
same,z-score,[23],1.9 (inactive)
COc1cccc2c1C(=O)OCc1cc(C)cc(O)c1O2,red/green cell ratio (normalised),[1],0.9 (inactive)
same,normalised cell number,[1]; [25],1.17
same,normalised cell number,[1]; [26],1.05
COc1cc2c(cc1OC)C1C(=O)c3c(O)cc4c(c3OC1CO2)C=CC(C)(C)O4 (stereo not drawn),red/green cell ratio (normalised),[1],0.7 (inactive)
same,normalised cell number,[1]; [25],0.94
same,normalised cell number,[1]; [26],0.66
C[C@@H]1O[C@@H](O[C@H]2[C@@H](Oc3cc(O)c4c(c3)O[C@H](c3ccc(O)cc3)CC4=O)O[C@H](CO)[C@@H](O)[C@@H]2O)[C@H](O)[C@H](O)[C@H]1O,red/green cell ratio (normalised),[1],1.11 (inactive)
same,normalised cell number,[1]; [25],0.94
same,normalised cell number,[1]; [26],1.04
